Measured values as given in PubChem BioAssay (Tox21).
Several values for one entry are separate records, joined by “and”; a condition that tells them apart may be missing. Equal entries are not always repeated. Results filed as inconclusive are left out. Entries that show only a call come without a potency. More than one record can exist for a structure, and the calls need not agree. Activity calls are given as the source filed them. Unless noted, calls come from the whole dose curve; as a rule, active = well fitted curve in the direction sought with a large enough effect in the repeat runs; inconclusive = weak or mixed curves; inactive = no such curve, though single readings can be large; an effect the other way counts as inactive or inconclusive.

Experiments:
[1] = qHTS assay to identify small molecule antagonists of the estrogen receptor alpha (ER-alpha) signaling pathway using the BG1 cell line in the presence of 0.1 nM 17-beta-estradiol - cell viability counter screen (AID 1259241); note: nearly all actives have a fitted effect of over 40% in size; note: potency is the fitted concentration of half-maximal effect
Method in brief: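 In this screen, hormone-deprived VM7Luc4E2 cells were seeded at 4,000 per well, dosed with compound and 0.1 nM estradiol final, and incubated 22 hr at 37C and 5% CO2; fluorogenic live-cell protease signal reported viability.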

[2] = qHTS assay to identify small molecule antagonists of the androgen receptor (AR) signaling pathway using the MDA cell line in the presence of 0.5 nM R1881 - cell viability counter screen (AID 1259242); note: nearly all actives have a fitted effect of over 45% in size
Method in brief: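 Concentration-response screen of compounds for toxicity in MDA-kb2 reporter cells: 16 hr at 37C with 0.5 nM R1881, endpoint live-cell protease fluorescence measured in the reporter wells.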

[3] = qHTS assay to identify small molecule phospholipidosis (PLD) inducers (AID 1259344; active = well fitted curve in the direction sought with a large enough effect; an effect the other way counts as inactive or inconclusive)
Method in brief: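 After 4 h attachment on collagen I, HepG2 cells were dosed with compound alongside LipidTOX Red, kept 24 h at 37 C, fixed, and imaged for lamellar phospholipid pits.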

[4] = qHTS assay to identify small molecule HDAC inhibitors (AID 1259364);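 note: wild-type HCT-116 cells with endogenous class I/II HDAC activity; top concentration of the series differs between compounds; nearly all actives have a fitted effect of over 45% in size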
Method in brief: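 Screening used wild-type human colon HCT-116 cells incubated overnight, dosed with compounds for 2 hours, and assayed with a homogeneous luminogenic HDAC I/II reagent for 30 minutes at room temperature.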

[5] = qHTS assay to identify small molecule HDAC inhibitors - cell viability counter screen (AID 1259365); note: series mostly up to about 92 µM; nearly all actives have a fitted effect of over 50% in size
Method in brief: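 Measured quantity is CellTiter-Glo luminescence from wild-type HCT-116 cells after compound incubation of 2hr at 37C, 5% CO2; reagent developed 30min at room temperature.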

[6] = qHTS assay to identify small molecule agonists of the sonic hedgehog signaling (Shh) pathway - cell viability counter screen (AID 1259366); note: nearly all actives have a fitted effect of over 50% in size; note: potency is the fitted concentration of half-maximal effect
Method in brief: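 In quantitative high-throughput format, 3T3 Gli1-Luc cells were exposed to compounds for 24hr and multiplexed for viability using CellTiter-Fluor, incubated 1hr at 37C before the fluorescence read.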

[7] = qHTS assay to identify small molecule antagonists of the sonic hedgehog signaling (Shh) pathway - cell viability counter screen (AID 1259367); note: nearly all actives have a fitted effect of over 55% in size; note: potency is the fitted concentration of half-maximal effect
Method in brief: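 Conditioned medium drove Shh signaling in 3T3 Gli1-Luc cells exposed to compounds at 37C and 5% CO2. Viability was determined from CellTiter-Fluor fluorescence, with reagent incubated 1 hr after 23 hr of treatment.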

[8] = qHTS assay to identify small molecule agonists of the sonic hedgehog signaling (Shh) pathway (AID 1259368; calls by dose curve;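 note: NIH/3T3-derived 3T3Gli1-Luc cells carrying a stable Gli1-driven firefly luciferase reporter; series mostly up to about 92 µM; nearly all actives have a fitted effect of over 15% in size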)
Method in brief: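 Hedgehog pathway agonism scored by increased firefly luciferase luminescence in 3T3Gli1-Luc cells treated 24 hr at 37 C; detection used a 30 min room-temperature reagent incubation.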

[9] = qHTS assay to identify small molecule antagonists of the sonic hedgehog signaling (Shh) pathway (AID 1259369; calls by dose curve; note: nearly all actives have a fitted effect of over 45% in size; note: potency is the fitted concentration of half-maximal effect)
Method in brief: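 NIH/3T3 stable Gli1-Luc clone, 2,000 cells/well, 4hr settle; cpd + conditioned medium 24hr; Luc reagent 30min RT; luminescence.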

[10] = biological target: Estrogen receptor beta (Homo sapiens) (UniProt Q92731); assay: qHTS assay to identify small molecule agonists of the estrogen receptor beta (ER-beta) signaling pathway (AID 1259377; active = well fitted activation curve with a large enough effect in the signal ratio in the repeat runs, not every such curve was filed as active; the % refers to the signal ratio)
Chain of Estrogen receptor beta (Homo sapiens) (Q92731 whole entry, looked up): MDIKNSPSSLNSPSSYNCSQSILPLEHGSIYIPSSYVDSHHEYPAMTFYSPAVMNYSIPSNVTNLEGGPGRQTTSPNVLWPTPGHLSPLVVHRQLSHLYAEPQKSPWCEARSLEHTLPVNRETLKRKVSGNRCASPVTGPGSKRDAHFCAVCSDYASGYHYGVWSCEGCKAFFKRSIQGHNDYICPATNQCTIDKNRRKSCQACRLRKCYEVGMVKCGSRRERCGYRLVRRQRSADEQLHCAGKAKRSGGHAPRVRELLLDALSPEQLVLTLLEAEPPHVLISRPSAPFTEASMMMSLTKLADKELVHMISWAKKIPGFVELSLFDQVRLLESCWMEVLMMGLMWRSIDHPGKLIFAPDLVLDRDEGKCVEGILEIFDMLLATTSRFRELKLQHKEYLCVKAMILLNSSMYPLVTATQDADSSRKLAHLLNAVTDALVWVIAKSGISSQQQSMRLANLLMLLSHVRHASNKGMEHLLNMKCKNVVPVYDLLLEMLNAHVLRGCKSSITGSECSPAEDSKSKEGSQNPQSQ
Method in brief: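 Reporter cells (HEK293T, ER-beta-UAS-bla) receive compounds or DMSO after a 6 hr pre-incubation. They then incubate 16 hr at 37C/5% CO2, and fluorescence from LiveBLAzer B/G substrate is measured after 2 hours at room temperature.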

[11] = biological target: Estrogen receptor beta (Homo sapiens) (UniProt Q92731); assay: qHTS assay to identify small molecule antagonists of the estrogen receptor beta (ER-beta) signaling pathway (AID 1259378; active = well fitted inhibition curve with a large enough effect in the signal ratio in the repeat runs, not every such curve was filed as active; the % refers to the signal ratio)
Method in brief: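 ER-beta-UAS-bla HEK293T (GripTite) cells in 2% charcoal-stripped FBS medium were preincubated 6 hr at 37C, dosed with compound, then stimulated with 1 nM E2 (final) for 16 hr; beta-lactamase reporter read by B/G FRET fluorescence after 2 hr substrate loading.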

[12] = qHTS assay to identify small molecule agonists of the estrogen receptor beta (ER-beta) signaling pathway - cell viability counter screen (AID 1259380); note: nearly all actives have a fitted effect of over 30% in size; note: potency is the fitted concentration of half-maximal effect
Method in brief: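 Measured: luminescence from CellTiter-Glo after 30 min at room temperature, added to wells already read for the LiveBLAzer FRET reporter (2 hr substrate); ER-beta-UAS-bla HEK293T cells had 16 hr compound treatment at 37C, 5% CO2.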

[13] = qHTS assay to identify small molecule antagonists of the estrogen receptor beta (ER-beta) signaling pathway - cell viability counter screen (AID 1259382); note: series mostly up to about 92 µM; nearly all actives have a fitted effect of over 55% in size
Method in brief: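 Readout: luminescence, CellTiter-Glo, same wells as bla assay. System: ER-beta-UAS-bla GripTite HEK293T, 2% charcoal-stripped FBS. Exposure: compounds plus 1nM 17-beta-estradiol, 16 hr, 37C.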

[14] = qHTS assay to identify small molecule agonists or antagonists of the thyroid stimulating hormone receptor (TSHR) signaling pathway - wild type cell line counter screen (AID 1259384; calls by dose curve)
Method in brief: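 Wild-type HEK293 cells were plated 18 h at 37 C/5% CO2, pin-dosed with compound plus Ro20-1724 medium, held 30 min at room temperature, then given cAMP-d2 and anti-cAMP-cryptate; fluorescence was read after 1 h. Fifteen concentrations, triplicate.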

[15] = biological target: Thyrotropin receptor (Homo sapiens) (UniProt P16473); assay: qHTS assay to identify small molecule antagonists of the thyroid stimulating hormone receptor (TSHR) signaling pathway (AID 1259385; calls by dose curve; note: nearly all actives have a fitted effect of over 20% in size)
Chain of Thyrotropin receptor (Homo sapiens) (P16473 whole entry, looked up): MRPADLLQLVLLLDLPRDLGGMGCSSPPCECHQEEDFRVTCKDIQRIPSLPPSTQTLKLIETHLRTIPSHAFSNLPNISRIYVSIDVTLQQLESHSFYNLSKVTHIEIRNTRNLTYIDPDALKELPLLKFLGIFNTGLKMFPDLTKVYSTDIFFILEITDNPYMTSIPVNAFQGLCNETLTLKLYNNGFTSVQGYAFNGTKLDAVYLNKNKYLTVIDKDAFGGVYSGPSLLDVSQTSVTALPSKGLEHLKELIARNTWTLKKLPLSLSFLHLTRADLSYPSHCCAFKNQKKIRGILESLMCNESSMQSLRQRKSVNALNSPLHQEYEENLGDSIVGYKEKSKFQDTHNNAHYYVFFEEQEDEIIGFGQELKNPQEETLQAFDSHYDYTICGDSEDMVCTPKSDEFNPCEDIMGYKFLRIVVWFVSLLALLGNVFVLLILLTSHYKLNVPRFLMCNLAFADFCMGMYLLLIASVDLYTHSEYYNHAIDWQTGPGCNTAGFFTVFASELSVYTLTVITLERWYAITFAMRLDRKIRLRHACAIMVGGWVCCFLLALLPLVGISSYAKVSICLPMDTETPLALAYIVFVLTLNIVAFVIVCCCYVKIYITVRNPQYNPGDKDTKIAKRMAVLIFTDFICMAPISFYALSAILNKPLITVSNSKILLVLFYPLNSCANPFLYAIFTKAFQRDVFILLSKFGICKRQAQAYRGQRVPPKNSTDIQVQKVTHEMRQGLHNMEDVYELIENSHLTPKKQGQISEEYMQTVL
Method in brief: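 TSHR-HEK293 cells were plated and held 18 h at 37C/5% CO2, then given compound plus Ro20-1724 and stimulated with TSH at 1.5 ng/mL final. After 30 min at room temperature, cAMP was detected with cAMP-d2/anti-cAMP-cryptate (1 h) by fluorescence.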

[16] = qHTS assay to identify small molecule agonists of the androgen receptor (AR) signaling pathway in the presence of an antagonist - cell viability counter screen (AID 1259379); note: nearly all actives have a fitted effect of over 25% in size; note: potency is the fitted concentration of half-maximal effect
Method in brief: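 MDA-kb2 viability measured by CellTiter-Fluor fluorescence in the same wells as the luciferase signal; nilutamide 3.0uM final; 15-point compound titration; 16 hr at 37C.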

[17] = biological target: Estrogen receptor (Homo sapiens) (UniProt P03372); assay: qHTS assay to identify small molecule antagonists of the estrogen receptor alpha (ER-alpha) signaling pathway using the BG1 cell line in the presence of 0.1 nM 17-beta-estradiol (AID 1259244); note: nearly all actives have a fitted effect of over 50% in size
Chain of Estrogen receptor (Homo sapiens) (P03372 whole entry, looked up): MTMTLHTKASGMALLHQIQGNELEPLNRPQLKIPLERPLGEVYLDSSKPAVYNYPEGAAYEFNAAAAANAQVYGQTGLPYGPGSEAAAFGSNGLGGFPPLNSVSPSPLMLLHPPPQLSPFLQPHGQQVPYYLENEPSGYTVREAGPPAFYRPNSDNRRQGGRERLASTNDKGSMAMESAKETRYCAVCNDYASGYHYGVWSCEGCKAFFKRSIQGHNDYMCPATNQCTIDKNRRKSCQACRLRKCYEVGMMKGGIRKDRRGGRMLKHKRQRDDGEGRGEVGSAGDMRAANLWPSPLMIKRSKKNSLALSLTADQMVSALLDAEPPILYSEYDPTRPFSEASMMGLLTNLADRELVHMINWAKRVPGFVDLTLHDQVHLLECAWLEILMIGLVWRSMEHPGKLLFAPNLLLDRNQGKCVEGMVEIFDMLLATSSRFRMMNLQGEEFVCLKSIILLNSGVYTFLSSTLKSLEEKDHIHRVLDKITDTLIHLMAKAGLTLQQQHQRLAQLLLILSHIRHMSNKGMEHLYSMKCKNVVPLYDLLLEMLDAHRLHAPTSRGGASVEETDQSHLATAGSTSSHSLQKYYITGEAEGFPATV
Method in brief: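 Compounds were tested against 0.1 nM (final) 17beta-estradiol in VM7Luc4E2 cells, which express full-length ER-alpha and an ERE-luciferase reporter; luminescence was recorded following 22 h exposure.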

Row | SMILES | Potency [1] | Potency [2] | outcome [3] | Potency [4] | outcome [5] | Potency [6] | Potency [7] | outcome [8] | Potency [9] | outcome [10] | Potency [11] | Potency [12] | Potency [13] | outcome [14] | outcome [15] | Potency [16] | Potency [17]
1 | COc1c2occc2cc2ccc(=O)oc12 | inactive | inactive | inactive | inactive | inactive | inactive | inactive | inactive | 24.3 µM (active) and inactive | inactive | inactive | inactive | inactive | inactive | inactive | – | –
2 | O=C(c1ccccc1)C(O)c1ccccc1 (stereo not given) | inactive | inactive | inactive | inactive | inactive | inactive | inactive | inactive | inactive | inactive | inactive | inactive | inactive | inactive | inactive | inactive | –
3 | Cc1cn([C@H]2C[C@H](N=[N+]=[N-])[C@@H](CO)O2)c(=O)[nH]c1=O | inactive | inactive | inactive | inactive | inactive | inactive | 70.5 µM (active) and inactive | inactive | 17.7 µM (active) and inactive | – | – | inactive | inactive | – | – | – | inactive
4 | O=C1NC(=O)c2ccccc21 | inactive | inactive | – | inactive | inactive | inactive | inactive | inactive | inactive | – | – | inactive | inactive | inactive | inactive | – | –
5 | O=C(O)c1cccc([N+](=O)[O-])c1 | inactive | inactive | – | inactive | inactive | inactive | inactive | inactive | inactive | inactive | inactive | inactive | inactive | – | – | – | –
6 | C/C=C/c1ccc(OC)cc1 | inactive | inactive | inactive | inactive | inactive | inactive | inactive | inactive | inactive | inactive | inactive | inactive | inactive | inactive | inactive | – | –
7 | CC(O)CO (stereo not given) | inactive | inactive | inactive | inactive | inactive | inactive | inactive | inactive | inactive | – | – | inactive | inactive | inactive | inactive | – | inactive
8 | CC(O)CN(CCN(CC(C)O)CC(C)O)CC(C)O (stereo not given) | inactive | inactive | inactive | inactive | inactive | inactive | inactive | inactive | inactive | inactive | inactive | inactive | inactive | inactive | inactive | inactive | –
9 | O=C(O)CCCCCCCC(=O)O | inactive | inactive | inactive | inactive | inactive | inactive | inactive | inactive | inactive | inactive | inactive | inactive | inactive | inactive | inactive | inactive | –
10 | Cn1c(=O)c2[nH]cnc2n(C)c1=O | inactive | inactive | inactive | inactive | inactive | inactive | inactive | inactive | inactive | – | – | inactive | inactive | inactive | inactive | – | inactive
11 | CC(O)C(=O)O (stereo not given) | inactive | inactive | inactive | inactive | inactive | inactive | inactive | inactive | inactive | – | – | inactive | inactive | inactive | inactive | – | inactive
12 | O=S(=O)(O)NC1CCCCC1 | inactive | inactive | inactive | inactive | inactive | inactive | inactive | inactive | inactive | – | – | inactive | inactive | inactive | inactive | inactive | –
13 | Cc1ccccc1C(OCCN(C)C)c1ccccc1 (stereo not given) | inactive | inactive | – | inactive | inactive | inactive | inactive | inactive | 27.3 µM (active) | inactive | inactive | 61.1 µM (active) | inactive | inactive | inactive | inactive | inactive
14 | O=C(O)CS | inactive | inactive | – | inactive | inactive | inactive and 30.9 µM (active) | inactive | inactive | inactive and 30.9 µM (active) | – | – | inactive | inactive | – | – | – | inactive
15 | O=C(O)c1[nH]n(-c2ccc(S(=O)(=O)O)cc2)c(=O)c1N=Nc1ccc(S(=O)(=O)O)cc1 | 48.7 µM (active) and 28.6 µM (active) | – | inactive | inactive | inactive | 27.4 µM (active) and 25.5 µM (active) | 30.7 µM (active) and 25.5 µM (active) | inactive | inactive and 57.1 µM (active) | – | – | inactive | inactive | inactive | inactive | 23.7 µM (active) and 54.6 µM (active) and 28.6 µM (active) | inactive
16 | CC(=O)OCC(COC(C)=O)OC(C)=O | inactive | inactive | inactive | inactive | inactive | inactive | inactive | inactive | inactive | inactive | inactive | inactive | inactive | inactive | inactive | inactive | –
17 | O=C(O)/C=C\C(=O)O | – | – | – | inactive | inactive | inactive | inactive | inactive | inactive | inactive | inactive | inactive | inactive | inactive | inactive | inactive | –
18 | O=S(=O)(O)c1ccc2cc(O)ccc2c1 | inactive | inactive | – | inactive | inactive | inactive | inactive | inactive | inactive | – | – | inactive | inactive | – | – | – | –
19 | CCCCCCCCCCCCCCCC(=O)O | inactive | inactive | inactive | inactive | inactive | inactive | inactive | inactive | inactive | inactive | inactive | inactive | inactive | inactive | inactive | – | –
